For 14 compounds, growth results are on record in PubChem BioAssay (NCI).

Each structure is given as a SMILES string. This is part of a sample that, as a whole, favours compounds with a hit. Of some 83,000 tested, about 20% had one in any assay.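 A percent growth of 40 corresponds to 60% growth inhibition; 0 means no net growth; -100 means all cells died. Active threshold: below 10.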 Values without a mark were called inactive. Active and inactive are the calls of the source.

Test systems include SR leukemia; RPMI-8226 leukemia; OVCAR-8 ovarian; OVCAR-5 ovarian; OVCAR-4 ovarian; SK-OV-3 ovarian; IGROV1 ovarian; OVCAR-3 ovarian; HS 578T breast; NCI/ADR-RES ovarian.
Common to all, as to assay: NCI-60 one-dose screen, 48 h (100 = growth as untreated, 0 = no growth, -100 = all killed)
Common to all, as to details: 10 µM unless noted

Turning to `O=C1c2c(c3c4ccccc4[nH]c3c3ccc4ccccc4c23)C(=O)N1CCN1CCNCC1`, the growth was -13.3% (active) with SR leukemia; -35% (active) with RPMI-8226 leukemia; 34.5% with OVCAR-8 ovarian; 99.5% with OVCAR-5 ovarian; 12.9% in the test on OVCAR-4 ovarian; 107% in the test on SK-OV-3 ovarian. For the same compound, the growth with IGROV1 ovarian was 58.1%; in the test with OVCAR-3 ovarian, -47.5% (active); in the test on HS 578T breast, 94.7%; with NCI/ADR-RES ovarian it was 25.9%.
For the compound `CCNCCNc1cc(-c2ccc(C(F)(F)F)cc2)c(C#N)c2nc3ccccc3n12`, the growth with SR leukemia is -47.6% (active); in the test with RPMI-8226 leukemia it was -38.8% (active); in the test with OVCAR-8 ovarian, -47.2% (active); with OVCAR-5 ovarian, -61.9% (active); with OVCAR-4 ovarian, -61.8% (active); in the test on SK-OV-3 ovarian, -94.1% (active). Further, the growth is -78.5% (active) in the test on IGROV1 ovarian, -88.3% (active) in the test with OVCAR-3 ovarian, -46.3% (active) in the test with HS 578T breast and -49.7% (active) in the test with NCI/ADR-RES ovarian.
Turning to `Cc1cccc(CNc2c3ccccc3nc3ccccc23)c1`, the growth was -2.88% (active) in the test with SR leukemia; -20.4% (active) with RPMI-8226 leukemia; 20.3% with OVCAR-8 ovarian; 35.8% in the test with OVCAR-5 ovarian; 27.9% with OVCAR-4 ovarian; 45.3% in the test on SK-OV-3 ovarian. Also, the growth in the test on IGROV1 ovarian is 19.5%; in the test with OVCAR-3 ovarian, 30.8%; in the test with HS 578T breast, 30.3%; in the test on NCI/ADR-RES ovarian, 25.7%.
On to `Cc1c[n+](Cc2ccc3ccccc3c2)cn1Cc1ccc2ccccc2c1`, for which the growth was -47.2% (active) with SR leukemia; -42.4% (active) in the test with RPMI-8226 leukemia; 2.04% (active) with OVCAR-8 ovarian; 27.1% with OVCAR-5 ovarian; -7.39% (active) in the test with OVCAR-4 ovarian; 35.3% with SK-OV-3 ovarian. In addition, the growth in the test on IGROV1 ovarian was -16.3% (active); in the test on OVCAR-3 ovarian, -2.44% (active); in the test with HS 578T breast, 46.8%; with NCI/ADR-RES ovarian, 101%.
As for `C=C(C)[C@@H]1CC[C@]2(C(=O)N3CCOCC3)CC[C@]3(C)[C@H](CC[C@@H]4[C@@]5(C)C/C(=C/c6ccncc6)C(=O)C(C)(C)[C@@H]5CC[C@]43C)[C@@H]12`, the growth in the test with SR leukemia is 34.7%; with RPMI-8226 leukemia it was 4.12% (active); in the test on OVCAR-8 ovarian, 55.6%; in the test with OVCAR-5 ovarian it was 93.3%; in the test on OVCAR-4 ovarian, 49.4%; in the test with SK-OV-3 ovarian, 73.9%. The growth in the test with IGROV1 ovarian was 71.1%; in the test on OVCAR-3 ovarian it was 52.4%; in the test on HS 578T breast it was 74.5%; with NCI/ADR-RES ovarian, 72.3%.
As to `COC(=O)c1nc(-c2ccc(C)cc2)oc1S(=O)(=O)c1cccc(OC)c1`, the growth in the test on SR leukemia was 0.69% (active); in the test on RPMI-8226 leukemia, 94.2%; with OVCAR-8 ovarian, 93%; in the test with OVCAR-5 ovarian it was 92.1%; with OVCAR-4 ovarian, 107%; in the test on SK-OV-3 ovarian it was 105%. Further, the growth was 81.5% with IGROV1 ovarian, 77.8% in the test with OVCAR-3 ovarian, 110% with HS 578T breast and 103% in the test with NCI/ADR-RES ovarian.
Regarding `COc1ccc2c(c1)CC[C@H](O)/C2=C/c1cc(OC)c(OC)c(OC)c1`, the growth was -5.45% (active) in the test with SR leukemia; 34.3% in the test with RPMI-8226 leukemia; 16.1% with OVCAR-8 ovarian; 61% with OVCAR-5 ovarian; 41.1% in the test on OVCAR-4 ovarian; 13.9% in the test with SK-OV-3 ovarian. Further, the growth is 27.8% with IGROV1 ovarian, -18.3% (active) in the test on OVCAR-3 ovarian, 33.3% with HS 578T breast and 6.93% (active) in the test with NCI/ADR-RES ovarian.
Consider `COc1ccc(C(=O)c2cc3c(N)c(C(=O)Nc4ccc(C)cc4)sc3nc2C)cc1`, for which the growth in the test with SR leukemia was 18.1%; in the test with RPMI-8226 leukemia it was 24.1%; in the test on OVCAR-8 ovarian, 22%; in the test with OVCAR-5 ovarian it was 29.6%; in the test on OVCAR-4 ovarian it was 51.1%; with SK-OV-3 ovarian it was 35.3%. For the same compound, the growth in the test with IGROV1 ovarian is 28.6%; with OVCAR-3 ovarian it was -5.4% (active); with HS 578T breast it was -1.41% (active); in the test with NCI/ADR-RES ovarian it was 14.9%.
As for `CN(C)c1ccc(-c2c(C#N)c(N)nn2C(=O)c2ccc(NC(=O)c3ccccn3)cc2)cc1`, the growth in the test on SR leukemia is 98.6%; with RPMI-8226 leukemia, 95.5%; with OVCAR-8 ovarian, 98.3%; in the test on OVCAR-5 ovarian, 95.7%; in the test on OVCAR-4 ovarian it was 105%; with SK-OV-3 ovarian, 108%. In addition, the growth in the test with IGROV1 ovarian was 79.1%; in the test on OVCAR-3 ovarian it was 102%; with HS 578T breast it was 93.9%; with NCI/ADR-RES ovarian, 96.4%.
In the case of `COc1ccc2cc1Oc1ccc(cc1)C[C@H]1c3c(cc4c(c3Oc3cc5c(cc3OC)CCN(C)[C@@H]5C2)OCO4)CCN1C`, the growth was -17.3% (active) with SR leukemia; 48% in the test on RPMI-8226 leukemia; 43.9% with OVCAR-8 ovarian; 90.2% in the test with OVCAR-5 ovarian; 64.8% in the test with OVCAR-4 ovarian; 110% with SK-OV-3 ovarian. The growth was 44.3% with IGROV1 ovarian, 49.5% in the test on OVCAR-3 ovarian, -6.41% (active) in the test with HS 578T breast and 76.2% in the test with NCI/ADR-RES ovarian.
As to `O=C1Nc2ccc(C(=O)O)cc2/C1=N/c1nnc(Sc2ccccc2)s1`, the growth in the test with SR leukemia was 87.8%; in the test with RPMI-8226 leukemia it was 99.1%; in the test on OVCAR-8 ovarian, 98.8%; in the test on OVCAR-5 ovarian it was 113%; in the test with OVCAR-4 ovarian, 111%; in the test with SK-OV-3 ovarian it was 109%. Besides, the growth was 99.7% with IGROV1 ovarian, 105% in the test with OVCAR-3 ovarian, 96.8% in the test with HS 578T breast and 110% with NCI/ADR-RES ovarian.
For the compound `COc1ccccc1NC(=O)N=Nc1c(O)[nH]c2ccccc12`, the growth was 83.9% with SR leukemia; 84.8% with RPMI-8226 leukemia; 92.9% in the test with OVCAR-8 ovarian; 86.7% with OVCAR-5 ovarian; 105% in the test on OVCAR-4 ovarian; 97.8% in the test on SK-OV-3 ovarian. In addition, the growth with IGROV1 ovarian was 82%; in the test on OVCAR-3 ovarian, 107%; in the test on HS 578T breast, 87.8%; in the test with NCI/ADR-RES ovarian, 94.1%.
For `CNc1nnc2n(-c3ccccc3)c(=O)c3cnn(-c4ccccc4)c3n12`, the growth in the test on SR leukemia is 65.2%; in the test on RPMI-8226 leukemia it was 85.3%; with OVCAR-8 ovarian, 95.7%; in the test on OVCAR-5 ovarian it was 99.3%; in the test on OVCAR-4 ovarian, 107%; in the test with SK-OV-3 ovarian, 68.4%. Besides, the growth with IGROV1 ovarian is 94.8%; in the test with OVCAR-3 ovarian, 104%; in the test on HS 578T breast it was 97.4%; in the test on NCI/ADR-RES ovarian, 96.6%.
As for `CC(=O)Oc1ccc(N2C(=O)C(Cl)=C(Nc3cccc(C(F)(F)F)c3)C2=O)cc1`, the growth in the test with SR leukemia is 80.4%; in the test with RPMI-8226 leukemia it was 77.6%; in the test on OVCAR-8 ovarian, 97.9%; in the test on OVCAR-5 ovarian, 91.5%; in the test with OVCAR-4 ovarian, 110%; in the test with SK-OV-3 ovarian, 87.9%. The growth in the test on IGROV1 ovarian was 97.1%; with OVCAR-3 ovarian, 91.9%; in the test on HS 578T breast, 107%; with NCI/ADR-RES ovarian it was 97.5%.
